{"source": "PubChem BioAssay", "data": [{"molecular_target": "Follistatin-related protein 3 (Homo sapiens) (UniProt O95633)", "sequence (O95633 whole entry, looked up)": "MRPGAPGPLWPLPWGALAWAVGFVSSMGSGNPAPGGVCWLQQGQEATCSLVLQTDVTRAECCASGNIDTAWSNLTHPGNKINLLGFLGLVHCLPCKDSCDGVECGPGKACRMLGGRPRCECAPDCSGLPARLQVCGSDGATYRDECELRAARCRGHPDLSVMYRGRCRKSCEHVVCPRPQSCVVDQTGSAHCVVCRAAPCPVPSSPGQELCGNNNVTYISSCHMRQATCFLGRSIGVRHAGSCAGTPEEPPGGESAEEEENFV", "test": "compounds binding follistatin-related protein 3 – biochemical, small-molecule microarray, 635 nm fluorescence, primary screen (AID 1105);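 also: score merges emission near 667 nm and signal to noise per printed spot across three slides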", "settings": "FSTL3 binding, higher = more signal", "values": [{"smiles": "CO[C@H]1COC(=O)[C@@H](C)COC(=O)[C@H](Cc2ccccc2)NC(=O)CC=C[C@H]1C", "composite z-score": 1.06}, {"smiles": "C=CCC(OC(C)=O)[C@@H]1[C@@H](N(Cc2cccc3ccccc23)C(=O)c2ccc(C)cc2)c2cc(OCCCO)ccc2N1C(=O)c1ccc(-c2ccccc2)cc1", "note": "(stereo partly specified)", "composite z-score": 0.268}, {"smiles": "CC(C)[C@H]1NC(=O)[C@@]23C(=O)N[C@@H](Cc4ccccc4)C2[C@H](C)[C@@]2(C)O[C@H]2C3/C=C/C/C=C\\CNC(=O)[C@H](C)NC1=O", "note": "(stereo partly specified)", "composite z-score": -0.825}, {"smiles": "CO[C@H]1COC(=O)[C@@H](Cc2ccccc2)NC(=O)[C@@H](C)COC(=O)CC=C[C@@H]1C", "composite z-score": 0.439}, {"smiles": "CN1CCC(CCCO)=CC1C1CC1", "note": "(stereo unspecified)", "composite z-score": 0.0254}, {"smiles": "CC(C)[Si]1(C(C)C)OCc2cc(C3CC3)nc(-c3ccccc3)c21", "composite z-score": -0.708}, {"smiles": "O=C1c2ccccc2[C@](Cc2ccccc2I)(C(=O)O)[C@H](c2ccc(CO)cc2)N1C1CCCCC1", "composite z-score": 1.06}, {"smiles": "C[C@@H]1NC(=O)CC=C[C@@H](C)[C@@H]2C=C[C@H](O)[C@@H](COC(=O)[C@H](C)NC(=O)CC=C[C@@H](C)[C@@H]3C=C[C@H](O)[C@@H](COC1=O)O3)O2", "composite z-score": 0.632}, {"smiles": "C=CCc1cccc([C@@H]2[C@@H](C)CC[C@H]3C(=O)N4[C@H](c5cccc(CC=C)c5)[C@@H](C)CC[C@H]4C(=O)N23)c1", "composite z-score": 0.831}, {"smiles": "C=CC[C@@]12N=C(c3ccc(OCCCO)cc3)O[C@@H]1c1ccccc1CN(Cc1ccccc1)C2=O", "composite z-score": 0.0791}, {"smiles": "COc1ccc([C@H]2C[C@H]3C(Br)=C[C@]2(OC)C(=O)[C@]32CO2)cc1", "composite z-score": -0.0092}, {"smiles": "C=CCOC(=O)[C@@H]1[C@H]2C(=O)O[C@H](c3ccccc3)[C@H](c3ccccc3)N2[C@H](c2ccc(OCCOC(=O)[C@H]3C[C@H]4C(=O)N5CCC[C@H]5C(=O)N4[C@H]3c3ccc(O)cc3)cc2)[C@@]12C(=O)Nc1ccccc12", "composite z-score": 1.34}, {"smiles": "CC(=O)NCCCC[C@@H]1NC(=O)[C@@H]2C[C@H](C(=O)NCc3ccc(F)cc3)[C@H](c3cccc(OCCO)c3)N2C1=O", "composite z-score": -0.488}, {"smiles": "O=C(CS)NCCCCCNC(=O)[C@H]1C[C@H]2C(=O)N3CCC[C@H]3C(=O)N2[C@H]1c1ccc(O)cc1", "composite z-score": -0.47}, {"smiles": "C=C(COC)/C(=C/C[C@H](OC(C)=O)c1ccc(OCCO)cc1)c1cnc2ccccc2c1", "composite z-score": 1.46}, {"smiles": "COc1cc([C@@H]2N[C@H](C(=O)O)Cc3c2[nH]c2ccccc32)cc(OC)c1OC", "composite z-score": 0.508}, {"smiles": "C=CC[C@@]1(C(=O)N2CCOCC2)N=C(c2ccc(OCCCO)cc2)O[C@@H]1c1ccccc1", "composite z-score": -0.72}, {"smiles": "COCCOC(=O)N1C(=O)[C@@]2(c3cc(C#CC4=CCCCC4)ccc31)[C@H](c1ccc(O)cc1)N1[C@H](c3ccccc3)[C@H](c3ccccc3)OC(=O)[C@H]1[C@@H]2C(=O)N1CCCCCCC1", "composite z-score": 1.24}, {"smiles": "COCCOC(=O)N1C(=O)[C@@]2(c3cc(C#CC4=CCCCC4)ccc31)[C@H](C(=O)NC[C@H](O)c1ccccc1)[C@H]1C(=O)O[C@H](c3ccccc3)[C@H](c3ccccc3)N1[C@@H]2c1ccccc1OCCO", "composite z-score": 1.08}, {"smiles": "C=CC[C@]1(C(=O)NCC(O)CO)N=C(c2ccc(OCCCO)cc2)O[C@H]1c1ccccc1", "note": "(stereo partly specified)", "composite z-score": -1.7}, {"smiles": "C=CCC(OC(C)=O)[C@@H]1[C@@H](N(Cc2cc3ccccc3o2)C(=O)c2ccc(C)cc2)c2cc(OCCCO)ccc2N1C(=O)c1ccc2ccccc2n1", "note": "(stereo partly specified)", "composite z-score": 0.0952}, {"smiles": "CC(C)NC(=O)[C@@]1(Cc2ccccc2I)c2ccccc2C(=O)N(C2CCCCC2)[C@H]1c1ccc(CO)cc1", "composite z-score": 1.35}, {"smiles": "C=C[C@H](OC)[C@@H](OC(=O)Nc1ccc(SC)cc1)c1ccc(OC)c(O)c1", "composite z-score": -1.4}, {"smiles": "CCc1cccc(NC(=O)O[C@H]2[C@H](OC(=O)Nc3ccccc3)[C@@H](OC(=O)Nc3ccccc3)[C@@H](OC)O[C@@H]2CO)c1", "composite z-score": 1.41}, {"smiles": "COCCOC(=O)N1C(=O)[C@@]2(c3cc(C#CCC(C(=O)OC)C(=O)OC)ccc31)[C@H](C(=O)N1CCN(c3ncccn3)CC1)[C@H]1C(=O)O[C@H](c3ccccc3)[C@H](c3ccccc3)N1[C@@H]2c1ccc(O)cc1", "composite z-score": 0.698}, {"smiles": "COc1ccc(-c2cc3c(c(-c4ccccc4)n2)[Si](C(C)C)(C(C)C)O[C@H]3c2ccccc2)cn1", "composite z-score": 0.352}, {"smiles": "CCC(=O)[C@]12O[C@@]3([C@@H]4C(=O)OCC[C@@H]41)N(Cc1ccccc1)C(C)=C(C(=O)OC)[C@@H](c1ccccc1)N3C2=O", "composite z-score": -0.782}, {"smiles": "CO[C@@H]1COC(=O)[C@H](C)NC(=O)CC=C[C@@H](C)[C@H](NS(=O)(=O)c2ccc(C)cc2)COC(=O)CC=C[C@@H]1C", "composite z-score": -0.0201}, {"smiles": "CC(=O)Nc1ccc([C@H]2[C@H](C)CC[C@H]3C(=O)N4[C@@H](CC[C@@H](C)[C@@H]4c4ccc(NC(C)=O)cc4)C(=O)N32)cc1", "composite z-score": 0.845}, {"smiles": "C=CCN(C(=O)C1N(c2ccc(CCO)cc2)C(=O)C2C(C(=O)O)C3C=CC21O3)C(C)(C)C", "note": "(stereo unspecified)", "composite z-score": -2.73}, {"smiles": "CO[C@H]1COC(=O)[C@H](C)NC(=O)CC=C[C@@H](C)[C@H](NS(=O)(=O)c2ccc(C)cc2)COC(=O)[C@@H](OCc2ccccc2)C=C[C@@H]1C", "composite z-score": 0.512}, {"smiles": "COCCCNC(=O)[C@@]1(Sc2ccc(C)cc2)CC(=O)N(Cc2cc(C(F)(F)F)cc(C(F)(F)F)c2)[C@@H]1c1ccc(CO)cc1I", "composite z-score": -1.58}, {"smiles": "CO[C@H]1COC(=O)CC=C[C@H](C)[C@@H](OC)COC(=O)[C@H](Cc2ccccc2)NC(=O)CC=C[C@@H]1C", "composite z-score": 1.22}, {"smiles": "COCCOC(=O)N1C(=O)[C@@]2(c3cc(C#CCCO)ccc31)[C@H](C(=O)N1CCCCCCC1)[C@H]1C(=O)O[C@H](c3ccccc3)[C@H](c3ccccc3)N1[C@@H]2c1ccc(O)cc1", "composite z-score": 1.3}, {"smiles": "Cc1ccc(N2C(=O)c3ccccc3[C@@H](C(=O)NCc3ccccc3)[C@@H]2c2ccc(CO)cc2)nc1", "composite z-score": -0.526}, {"smiles": "O=C1C2C=CC(C(O)C(c3ccccc3)c3ccccc3)N(Nc3ccc([N+](=O)[O-])cc3)C2C(=O)N1c1ccccc1", "note": "(stereo unspecified)", "composite z-score": 0.955}]}]}
